PubChem BioAssay
Measured potencies and affinities stand elsewhere. The source made the active and inactive calls. Cut-off not given; nearly all actives show IC50 up to about 0.91 µM.

The compounds below were run against Calcium-dependent protein kinase 4 (Plasmodium falciparum (isolate 3D7)) (UniProt Q8IBS5) (assay: PfCDPK4 kinase inhibitors, biochemical, TCAMS library (AID 1159588)). Conditions: recombinant PfCDPK4, Kinase-Glo ATP depletion luminescence.
Sequence of Calcium-dependent protein kinase 4 (Plasmodium falciparum (isolate 3D7)) (Q8IBS5 whole entry, looked up): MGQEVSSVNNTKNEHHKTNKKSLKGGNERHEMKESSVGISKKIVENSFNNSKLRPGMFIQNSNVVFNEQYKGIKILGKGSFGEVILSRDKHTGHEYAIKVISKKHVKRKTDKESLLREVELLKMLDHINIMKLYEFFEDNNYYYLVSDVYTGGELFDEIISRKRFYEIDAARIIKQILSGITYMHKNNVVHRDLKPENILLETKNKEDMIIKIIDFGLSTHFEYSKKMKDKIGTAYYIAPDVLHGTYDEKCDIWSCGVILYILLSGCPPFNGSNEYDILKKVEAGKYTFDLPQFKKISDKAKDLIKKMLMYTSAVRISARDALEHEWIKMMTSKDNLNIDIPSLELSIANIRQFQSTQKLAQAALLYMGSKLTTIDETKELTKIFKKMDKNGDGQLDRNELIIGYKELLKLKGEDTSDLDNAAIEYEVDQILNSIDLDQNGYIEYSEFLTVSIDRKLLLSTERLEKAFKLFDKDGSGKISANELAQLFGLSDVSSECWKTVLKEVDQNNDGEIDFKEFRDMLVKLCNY

Structure (SMILES)	outcome
COc1cc2nc(NCCc3ccccc3)nc(NCCCc3ccccc3)c2cc1OC	inactive
COc1cc(C(=O)N2CC[C@@H](CCN3CCC4(CC3)CN(S(C)(=O)=O)c3ccccc34)C[C@H]2Cc2ccc(Cl)c(Cl)c2)cc(OC)c1OC	inactive
COc1ccc(NC(=O)Nc2cccc(-c3cccc(-c4nc5ccc(F)cc5[nH]4)c3)c2)cc1	inactive
CCCc1ccc(S(=O)(=O)NC2CCN(C(=O)Nc3ccc(I)cc3)CC2)cc1	inactive
O=C(Nc1cccc(-c2ccc(-c3nc4ccc(F)cc4[nH]3)cc2)c1)c1ccncc1	inactive
Cc1ccc2c(NN=CC=Cc3ccccc3)cc(C)nc2c1	inactive
O=C1OC(c2ccccc2)(c2ccccn2)CN1C1CCN(Cc2cccn2-c2ccc(Cl)cc2)CC1 (stereo not given)	inactive
CCN(CC)CCN(Cc1ccc(-c2ccc(C(F)(F)F)cc2)cc1)C(=O)Cn1c(CCc2cccc(F)c2F)nc(=O)c2ccc(C(F)(F)F)cc21	inactive
N#Cc1cncc(-c2nc3c(N4CCC(Cc5ccccc5)CC4)cccc3n2C2CCNC2)c1 (stereo not given)	inactive
N#Cc1ccc(-c2cnc3ccc(NCc4ccc(S(N)(=O)=O)cc4)nn23)cc1	inactive
CCN(CC)CCN(Cc1ccc(-c2ccc(C(F)(F)F)cc2)cc1)C(=O)Cn1c(CCc2cc(F)cc(F)c2F)nc(=O)c2ccccc21	inactive
CC(C)c1cc(Oc2c(I)cc(CCCc3ncc[nH]3)cc2I)ccc1O	inactive
c1ccc2c(c1)ncc1c3ccccc3[nH]c21	inactive
CSc1ccc(CN2CCC(NC(=O)c3ccc(-c4ccc(N(C)C)cc4)s3)CC2)cc1	inactive
Cc1cc(NC(=O)Nc2cccc(N(C)C)c2)c2ccccc2n1	inactive
CN(CCN1CCCC1)c1nc2ccc(-n3cnc4cc(-c5ccc(Cl)cc5)sc4c3=O)cc2[nH]1	inactive
CC(C)n1c(C2CCN(CC3CCN(C(=O)/C=C/c4ccc(Cl)c(Cl)c4)CC3)CC2)nc2ccccc21	inactive
Cc1ccc(NC(=O)Nc2ccc(Cl)c(C(F)(F)F)c2)cc1-c1ccc(C(=O)Nc2ccncc2)cc1	inactive
O=S(=O)(c1cccc(C(F)(F)F)c1)N1CCC(CO)(Cc2cccc(C(F)(F)F)c2)CC1	inactive
CCOc1ccc(CCC(=O)O)cc1OCC	inactive

Structure (SMILES)	outcome
COc1ccc2nccc([C@@H](O)CN3CCC(NCc4nc5c(C#N)cccc5[nH]4)CC3)c2c1	inactive
COc1ccc(C(O)CNC(C)CCc2ccccc2)cc1C(F)(F)F (stereo not given)	inactive
COc1cccc2cc(C(=O)N[C@@H](CC(C)C)C(=O)N[C@H](/C=N/NC(=O)c3ccccc3)Cc3cnc[nH]3)oc12	inactive
O=C(NCc1cccc2ccccc12)C1CCCN(C(=O)c2ccc(O)c(-c3ccc(Cl)c(Cl)c3)c2)C1 (stereo not given)	inactive
Cc1ccccc1C1CCN(C2CCC(NC(=O)c3cncc(-c4ccccc4)c3)CC2)CC1 (stereo not given)	inactive
O=S(=O)(NC1CCN(c2ccnc3cc(Cl)ccc23)C1)c1ccc(C(F)(F)F)cc1 (stereo not given)	inactive
O=C(Nc1ccc(OC2CCN(Cc3ccsc3)C2)c(Cl)c1)c1ccsc1 (stereo not given)	inactive
O=C(CCc1cnc[nH]1)Nc1cccc(-c2ccc(-c3nc4ccccc4[nH]3)s2)c1	inactive
Cc1cccc2c3c([nH]c12)C1(CCN(CCc2ccccc2)CC1)NC(C(=O)NCc1ccccc1)C3 (stereo not given)	inactive
Cc1cc(CNC(=O)c2ccc(-c3ccc(-c4nc5ccc(C(F)(F)F)cc5[nH]4)s3)cc2)on1	inactive
Oc1ccc(CCNc2nc(NCCOc3cccc4ccccc34)nc(N3CCNCC3)n2)cc1	inactive
Nc1c(Cl)cc(C(O)CNCCCCCCOCCc2ccc(CO)s2)cc1Cl (stereo not given)	inactive
N#Cc1ccc(NC(=O)c2ccc(C(=O)NCCCCN3CCC(c4ccc5c(c4OCCOC4CCCCO4)CCCC5)CC3)cc2)cc1 (stereo not given)	inactive
CCCc1cc(Cc2cnc(N)nc2N)cc(CCC)c1O	inactive
CCn1c(C)cc(C=C2SC(=Nc3ccccc3)NC2=O)c1C	inactive
COc1cccc(CNC(=O)[C@H]2CNCCN2C(=O)CCCc2ccccc2)c1	inactive
Clc1ccc(CNc2nc(NCCc3cnc[nH]3)nc(N3CCCC4CCCCC43)n2)cc1 (stereo not given)	inactive
CS(=O)(=O)c1ccc(CNCc2cccc(-c3ccc(-c4nc5ccc(C(F)(F)F)cc5[nH]4)cc3)c2)cc1	inactive
O=C(NCc1cccc(C(F)(F)F)c1)C(c1cc2ccccc2o1)N1CCN(C(c2ccccc2)c2ccccc2)CC1 (stereo not given)	inactive
CCOc1ccccc1C(=O)N1CCc2cc3nccc(N4CCN5CCC[C@H]5C4)c3cc21	inactive
